Laboratory results: the supplement of paper PMC10849652
About 8,800 targets were measured; listed, in parts, are those with a hit and a random draw of the rest. About 0.5% of all pairs of compound and target were hits.

What was measured:
Assay in all cases: log2 fold change, soluble protein after heating vs DMSO (PISA); higher = thermal stabilisation; K562 lysate, 10 uM; active = over 0.2 and 3.5 SD of the protein, either way, in both replicates (recomputed)
vemurafenib = compound: CCCS(=O)(=O)Nc1ccc(F)c(C(=O)c2c[nH]c3ncc(-c4ccc(Cl)cc4)cc23)c1F [vemurafenib]
Procedure, shortened: (§1)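 K562 pellets were dounce-homogenised in PBS pH 7.4 with 1 mM MgCl2, and the crude extract at 1 mg/mL protein was treated with 10 μM compound for 30 min. Aliquots were heated for 3 min across 48°C-58°C, pooled, and brought to 0.5% NP-40 at 4°C; soluble protein was the supernatant after 21,000xg for 90 min. Soluble protein was quantified by TMTpro 16plex LC-MS/MS with channel sums equalised, and reported as log2 fold change in thermal stability against DMSO controls, with values from duplicates.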

[1] = compound: CCCS(=O)(=O)Nc1ccc(F)c(C(=O)c2c[nH]c3ncc(Cl)cc23)c1F
Procedure, shortened: as §1

barasertib = compound: CCN(CCCOc1ccc2c(Nc3cc(CC(=O)Nc4cccc(F)c4)[nH]n3)ncnc2c1)CCOP(=O)(O)O [barasertib]
Procedure, shortened: as §1

[2] = compound: CC[C@@H]1C(=O)N(C)c2cnc(Nc3ccc(C(=O)NC4CCN(C)CC4)cc3OC)nc2N1C1CCCC1
Procedure, shortened: as §1

volasertib = compound: CC[C@@H]1C(=O)N(C)c2cnc(Nc3ccc(C(=O)N[C@H]4CC[C@H](N5CCN(CC6CC6)CC5)CC4)cc3OC)nc2N1C(C)C [volasertib]
Procedure, shortened: as §1

[3] = compound: CCn1c(C(=O)N(C2CC2)C2CC2)cc2c3c(ncn3C)c(Nc3cc(C)n(C)n3)nc21
Procedure, shortened: as §1

[4] = compound: CCn1cc(-c2ccnc3[nH]c(-c4cccc(CN(C)C)c4)cc23)c(-c2ccc(NC(=O)N(C)C)cc2)n1
Procedure, shortened: as §1

[5] = compound: CN1CCC(CNc2ccc3ncc(-c4cccc(OC(F)(F)F)c4)n3n2)CC1
Procedure, shortened: as §1

saracatinib = compound: CN1CCN(CCOc2cc(OC3CCOCC3)c3c(Nc4c(Cl)ccc5c4OCO5)ncnc3c2)CC1 [saracatinib]
Procedure, shortened: as §1

sotrastaurin = compound: CN1CCN(c2nc(C3=C(c4c[nH]c5ccccc45)C(=O)NC3=O)c3ccccc3n2)CC1 [sotrastaurin]
Procedure, shortened: as §1

Measured: log2 fold change

EP300 (UniProt Q09472)
inactive: vemurafenib -0.018 | [1] -0.01 | barasertib 0.007 | [2] -0.006 | volasertib -0.042 | [3] -0.009 | [4] -0.151 | [5] 0.058 | saracatinib 0.027 | sotrastaurin -0.022

FREM2 (UniProt Q5SZK8)
Chain of UniProt Q5SZK8 (Q5SZK8 whole entry, looked up): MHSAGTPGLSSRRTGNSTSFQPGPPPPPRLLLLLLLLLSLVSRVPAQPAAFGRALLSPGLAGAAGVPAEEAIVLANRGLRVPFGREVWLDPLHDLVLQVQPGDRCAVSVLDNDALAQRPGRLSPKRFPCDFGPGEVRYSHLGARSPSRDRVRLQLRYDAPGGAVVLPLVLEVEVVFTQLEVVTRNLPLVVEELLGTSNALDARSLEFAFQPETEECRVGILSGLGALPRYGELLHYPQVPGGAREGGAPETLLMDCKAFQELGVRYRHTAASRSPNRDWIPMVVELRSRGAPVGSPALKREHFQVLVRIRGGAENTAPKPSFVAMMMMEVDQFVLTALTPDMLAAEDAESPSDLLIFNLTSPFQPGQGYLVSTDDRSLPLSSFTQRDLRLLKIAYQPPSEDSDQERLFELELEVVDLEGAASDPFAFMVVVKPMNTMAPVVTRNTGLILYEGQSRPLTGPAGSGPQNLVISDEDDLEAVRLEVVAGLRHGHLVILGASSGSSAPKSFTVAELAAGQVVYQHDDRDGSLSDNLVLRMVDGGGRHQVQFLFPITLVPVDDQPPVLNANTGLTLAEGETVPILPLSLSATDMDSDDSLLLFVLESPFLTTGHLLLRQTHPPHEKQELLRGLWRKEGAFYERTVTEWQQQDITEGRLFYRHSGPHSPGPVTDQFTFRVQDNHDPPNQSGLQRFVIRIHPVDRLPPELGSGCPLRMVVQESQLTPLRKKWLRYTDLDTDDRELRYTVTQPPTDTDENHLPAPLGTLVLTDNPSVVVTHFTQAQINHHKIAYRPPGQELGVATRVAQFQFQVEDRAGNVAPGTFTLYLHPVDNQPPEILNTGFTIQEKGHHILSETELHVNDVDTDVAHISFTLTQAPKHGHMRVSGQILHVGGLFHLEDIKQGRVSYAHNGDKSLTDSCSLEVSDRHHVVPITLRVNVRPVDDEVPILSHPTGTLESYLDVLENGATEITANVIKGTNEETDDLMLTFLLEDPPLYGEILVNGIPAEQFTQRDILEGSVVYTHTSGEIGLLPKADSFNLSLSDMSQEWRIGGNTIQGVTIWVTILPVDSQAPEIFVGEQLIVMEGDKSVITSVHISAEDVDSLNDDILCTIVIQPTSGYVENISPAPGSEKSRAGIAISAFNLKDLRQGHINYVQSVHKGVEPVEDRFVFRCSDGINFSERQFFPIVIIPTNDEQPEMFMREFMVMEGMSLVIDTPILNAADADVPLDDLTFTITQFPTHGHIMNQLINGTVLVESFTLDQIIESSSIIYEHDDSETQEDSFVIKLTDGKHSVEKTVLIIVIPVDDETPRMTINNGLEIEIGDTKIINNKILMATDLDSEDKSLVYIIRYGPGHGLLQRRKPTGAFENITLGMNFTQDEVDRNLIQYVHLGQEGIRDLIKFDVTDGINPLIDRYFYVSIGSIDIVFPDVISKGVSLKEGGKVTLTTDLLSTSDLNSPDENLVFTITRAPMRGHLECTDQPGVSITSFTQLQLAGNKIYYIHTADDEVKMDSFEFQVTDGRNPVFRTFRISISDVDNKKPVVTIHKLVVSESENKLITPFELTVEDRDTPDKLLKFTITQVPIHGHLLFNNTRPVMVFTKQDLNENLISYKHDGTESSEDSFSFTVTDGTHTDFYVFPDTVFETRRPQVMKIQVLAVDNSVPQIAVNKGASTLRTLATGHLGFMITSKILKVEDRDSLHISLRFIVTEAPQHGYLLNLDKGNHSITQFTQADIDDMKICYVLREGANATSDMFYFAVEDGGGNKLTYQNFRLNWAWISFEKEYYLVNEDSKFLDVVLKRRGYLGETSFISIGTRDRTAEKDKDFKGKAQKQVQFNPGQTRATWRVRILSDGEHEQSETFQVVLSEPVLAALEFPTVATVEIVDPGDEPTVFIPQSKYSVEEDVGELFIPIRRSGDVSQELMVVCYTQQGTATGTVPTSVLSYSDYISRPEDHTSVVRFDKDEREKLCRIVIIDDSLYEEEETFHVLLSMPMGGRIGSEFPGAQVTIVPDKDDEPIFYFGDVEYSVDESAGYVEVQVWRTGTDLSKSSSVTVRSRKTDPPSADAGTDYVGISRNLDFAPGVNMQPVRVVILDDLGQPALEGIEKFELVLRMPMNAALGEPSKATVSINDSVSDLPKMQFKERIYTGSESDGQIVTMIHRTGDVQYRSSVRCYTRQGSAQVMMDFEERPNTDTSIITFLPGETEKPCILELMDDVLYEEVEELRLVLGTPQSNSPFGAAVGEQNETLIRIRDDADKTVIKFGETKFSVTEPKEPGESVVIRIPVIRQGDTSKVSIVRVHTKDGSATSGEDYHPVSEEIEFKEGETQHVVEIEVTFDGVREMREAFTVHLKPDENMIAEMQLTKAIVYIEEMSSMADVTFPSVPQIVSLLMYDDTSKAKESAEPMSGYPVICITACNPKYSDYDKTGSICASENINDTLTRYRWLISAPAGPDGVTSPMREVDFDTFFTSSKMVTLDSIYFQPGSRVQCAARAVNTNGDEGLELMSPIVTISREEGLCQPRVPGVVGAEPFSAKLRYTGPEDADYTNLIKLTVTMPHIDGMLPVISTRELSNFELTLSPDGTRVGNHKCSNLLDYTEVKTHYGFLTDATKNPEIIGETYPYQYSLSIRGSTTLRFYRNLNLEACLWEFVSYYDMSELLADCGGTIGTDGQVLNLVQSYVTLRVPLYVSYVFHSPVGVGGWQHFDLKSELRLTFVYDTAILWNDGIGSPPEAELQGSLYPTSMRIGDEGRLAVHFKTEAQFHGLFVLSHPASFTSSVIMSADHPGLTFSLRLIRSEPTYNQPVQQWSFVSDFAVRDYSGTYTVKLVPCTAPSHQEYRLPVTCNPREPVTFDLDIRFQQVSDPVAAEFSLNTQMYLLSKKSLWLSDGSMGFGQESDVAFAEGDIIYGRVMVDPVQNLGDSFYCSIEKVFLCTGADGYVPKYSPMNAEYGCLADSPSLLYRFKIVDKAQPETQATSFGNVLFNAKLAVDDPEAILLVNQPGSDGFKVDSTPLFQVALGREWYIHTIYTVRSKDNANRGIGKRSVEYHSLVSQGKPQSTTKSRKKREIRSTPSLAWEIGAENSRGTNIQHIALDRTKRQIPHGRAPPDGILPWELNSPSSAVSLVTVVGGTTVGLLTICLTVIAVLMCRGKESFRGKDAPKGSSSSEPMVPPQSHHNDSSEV
inactive: vemurafenib 0.003 | [1] -0.082 | barasertib 0.136 | [2] -0.072 | volasertib 0.026 | [3] 0.014 | [4] -0.366 | [5] 0.151 | saracatinib 0.051 | sotrastaurin 0.056

FAU (UniProt E9PR30)
inactive: vemurafenib -0.009 | [1] -0.015 | barasertib -0.17 | [2] 0.005 | volasertib -0.002 | [3] 0.036 | [5] -0.076 | saracatinib -0.042 | sotrastaurin -0.012
active: [4] 0.33

FASTKD5 (UniProt Q7L8L6)
inactive: vemurafenib -0.003 | [1] 0.008 | barasertib -0.047 | [2] 0.073 | volasertib -0.065 | [3] 0.028 | [4] 0.082 | [5] -0.245 | saracatinib 0.043 | sotrastaurin -0.026

GGT7 (UniProt Q9UJ14)
Chain of UniProt Q9UJ14 (Q9UJ14 whole entry, looked up): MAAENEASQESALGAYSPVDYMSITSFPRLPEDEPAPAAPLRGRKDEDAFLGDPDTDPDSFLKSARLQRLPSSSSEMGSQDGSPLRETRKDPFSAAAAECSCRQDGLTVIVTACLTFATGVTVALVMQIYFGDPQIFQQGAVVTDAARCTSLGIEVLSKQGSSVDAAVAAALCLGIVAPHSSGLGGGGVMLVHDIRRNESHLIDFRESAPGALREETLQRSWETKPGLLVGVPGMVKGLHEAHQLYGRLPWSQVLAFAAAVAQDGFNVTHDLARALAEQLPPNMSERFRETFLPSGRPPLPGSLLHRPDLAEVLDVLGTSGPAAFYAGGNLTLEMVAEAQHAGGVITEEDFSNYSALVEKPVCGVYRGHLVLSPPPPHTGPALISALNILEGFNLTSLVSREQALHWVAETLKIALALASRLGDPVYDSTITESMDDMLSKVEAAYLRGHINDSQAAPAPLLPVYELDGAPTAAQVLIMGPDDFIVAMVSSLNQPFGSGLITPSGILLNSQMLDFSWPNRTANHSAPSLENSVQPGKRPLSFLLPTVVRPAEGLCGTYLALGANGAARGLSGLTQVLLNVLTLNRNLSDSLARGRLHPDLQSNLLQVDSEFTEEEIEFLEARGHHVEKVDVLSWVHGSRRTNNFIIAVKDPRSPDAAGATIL
inactive: vemurafenib 0.003 | [1] 0.029 | barasertib 0.007 | [2] 0.037 | volasertib -0.014 | [3] -0.014 | [4] -0.003 | [5] 0.027 | saracatinib 0.097 | sotrastaurin 0.032

FCHO1 (UniProt O14526)
inactive: vemurafenib 0.023 | [1] 0.033 | barasertib 0.02 | [2] 0.023 | volasertib -0.062 | [3] -0.026 | [4] -0.053 | [5] -0.004 | saracatinib 0.006 | sotrastaurin -0.015

FADS1, A0A0A0MR51
inactive: vemurafenib -0.041 | [1] 0.145 | barasertib -0.018 | [2] 0.02 | volasertib -0.187 | [3] -0.062 | [4] -0.021 | [5] -0.078 | saracatinib -0.026 | sotrastaurin -0.037

EPRS (UniProt P07814)
inactive: vemurafenib 0.01 | [1] -0.001 | barasertib 0.001 | [2] -0.077 | volasertib -0.068 | [3] 0.024 | [4] -0.025 | [5] -0.035 | saracatinib 0.014 | sotrastaurin 0.02

DYRK1A (UniProt Q13627)
inactive: vemurafenib -0.06 | [1] -0.009 | barasertib 0.025 | [2] -0.047 | volasertib -0.016 | [3] 0.038 | [4] -0.004 | [5] 0.044 | saracatinib -0.017 | sotrastaurin -0.013

GAMT (UniProt Q14353)
inactive: vemurafenib 0.037 | [1] 0.045 | barasertib 0.112 | [2] 0.036 | volasertib 0.007 | [3] 0.011 | [4] 0.003 | [5] -0.029 | saracatinib -0.014 | sotrastaurin 0.018

FLAD1 (UniProt Q8NFF5)
inactive: vemurafenib -0.051 | [1] 0.022 | barasertib -0.063 | [2] 0.055 | volasertib -0.028 | [3] 0.01 | [4] -0.002 | [5] -0.035 | saracatinib -0.001 | sotrastaurin 0.075

FANCI (UniProt Q9NVI1)
inactive: vemurafenib 0.018 | [1] 0.021 | barasertib 0.045 | [2] -0.028 | volasertib -0.053 | [3] 0.031 | [4] 0.021 | [5] -0.119 | saracatinib 0.017 | sotrastaurin 0.02

EMC7 (UniProt Q9NPA0)
Chain of UniProt Q9NPA0 (Q9NPA0 whole entry, looked up): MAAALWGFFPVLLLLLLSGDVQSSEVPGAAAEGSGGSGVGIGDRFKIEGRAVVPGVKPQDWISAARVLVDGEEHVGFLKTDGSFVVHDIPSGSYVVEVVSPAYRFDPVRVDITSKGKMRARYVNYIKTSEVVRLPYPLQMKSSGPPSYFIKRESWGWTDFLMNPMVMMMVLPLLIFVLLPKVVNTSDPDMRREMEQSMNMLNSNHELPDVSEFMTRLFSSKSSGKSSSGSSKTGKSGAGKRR
active: [4] -0.37
inactive: vemurafenib 0.034 | [1] 0.004 | barasertib -0.006 | [2] 0.034 | volasertib 0 | [3] -0.023 | [5] 0.125 | saracatinib 0.005 | sotrastaurin 0.026

EIF2B3 (UniProt Q9NR50)
active: [4] 0.287
inactive: vemurafenib 0.013 | [1] 0.021 | barasertib -0.008 | [2] -0.028 | volasertib -0.02 | [3] 0.044 | [5] -0.111 | saracatinib 0.005 | sotrastaurin -0.003

FBXO9 (UniProt Q9UK97)
inactive: vemurafenib -0.025 | [1] 0.007 | barasertib 0.116 | [2] 0.135 | volasertib -0.012 | [3] -0.015 | [4] 0.049 | [5] -0.083 | saracatinib -0.013 | sotrastaurin 0.021

GIGYF2 (UniProt Q6Y7W6)
inactive: vemurafenib -0.001 | [1] -0.017 | barasertib 0.049 | [2] 0.093 | volasertib -0.05 | [3] -0.001 | [4] 0.028 | [5] -0.055 | saracatinib 0.009 | sotrastaurin -0.001

GBF1 (UniProt Q92538)
inactive: vemurafenib 0.023 | [1] 0.04 | barasertib 0.087 | [2] -0.004 | volasertib -0.05 | [3] 0.006 | [4] -0.011 | [5] -0.046 | saracatinib -0.011 | sotrastaurin 0.019

ENSA isoform 3 (UniProt O43768)
Chain of UniProt O43768 (O43768 whole entry, looked up): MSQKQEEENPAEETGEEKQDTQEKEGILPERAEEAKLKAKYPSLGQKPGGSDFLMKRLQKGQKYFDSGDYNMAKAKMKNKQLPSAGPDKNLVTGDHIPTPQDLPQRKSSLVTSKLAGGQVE
inactive: vemurafenib -0.034 | [1] -0.016 | barasertib -0.052 | [2] 0.049 | volasertib 0.025 | [3] 0.033 | [4] 0.212 | [5] -0.058 | saracatinib -0.021 | sotrastaurin -0.007

EWSR1 isoform 5 (UniProt Q01844)
Chain of UniProt Q01844 (Q01844 whole entry, looked up): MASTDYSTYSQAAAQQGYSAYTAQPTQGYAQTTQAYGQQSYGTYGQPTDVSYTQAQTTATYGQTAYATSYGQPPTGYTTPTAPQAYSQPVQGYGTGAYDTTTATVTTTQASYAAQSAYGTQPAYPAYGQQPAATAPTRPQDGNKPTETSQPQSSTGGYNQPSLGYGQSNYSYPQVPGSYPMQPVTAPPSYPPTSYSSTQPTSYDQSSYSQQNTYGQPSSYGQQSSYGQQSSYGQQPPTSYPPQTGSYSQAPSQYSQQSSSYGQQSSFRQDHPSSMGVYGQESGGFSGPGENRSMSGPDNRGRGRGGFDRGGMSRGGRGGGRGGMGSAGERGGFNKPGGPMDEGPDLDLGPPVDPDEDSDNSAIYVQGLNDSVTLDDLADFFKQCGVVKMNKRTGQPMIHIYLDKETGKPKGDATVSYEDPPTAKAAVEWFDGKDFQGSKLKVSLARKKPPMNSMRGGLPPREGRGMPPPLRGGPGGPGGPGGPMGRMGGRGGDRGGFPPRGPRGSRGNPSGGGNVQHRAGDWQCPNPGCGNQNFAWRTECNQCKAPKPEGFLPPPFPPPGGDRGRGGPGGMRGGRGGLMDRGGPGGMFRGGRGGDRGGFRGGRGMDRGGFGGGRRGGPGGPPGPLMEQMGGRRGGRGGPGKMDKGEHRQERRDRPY
inactive: vemurafenib 0.033 | [1] -0.023 | barasertib -0.013 | [2] 0.039 | volasertib 0.045 | [3] -0.006 | [4] -0.019 | [5] 0.021 | saracatinib -0.017 | sotrastaurin 0.037

ELF2 (UniProt Q15723)
inactive: vemurafenib -0.022 | [1] -0.056 | barasertib -0.123 | [2] 0.005 | volasertib 0.042 | [3] 0.031 | [4] 0.086 | [5] -0.078 | saracatinib -0.023 | sotrastaurin -0.004

ENGASE (UniProt Q8NFI3)
inactive: vemurafenib 0.034 | [1] 0.05 | barasertib 0.003 | [2] 0 | volasertib -0.035 | [3] -0.031 | [4] 0.028 | [5] 0.052 | saracatinib -0.019 | sotrastaurin -0.008

EIF1 (UniProt P41567)
Chain of UniProt P41567 (P41567 whole entry, looked up): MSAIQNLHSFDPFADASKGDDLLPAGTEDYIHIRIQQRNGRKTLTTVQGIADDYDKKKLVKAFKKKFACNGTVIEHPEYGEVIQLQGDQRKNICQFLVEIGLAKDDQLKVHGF
inactive: vemurafenib 0.013 | [1] -0.014 | barasertib -0.053 | [2] 0.053 | volasertib 0.023 | [3] -0.05 | [4] 0.009 | [5] 0.084 | saracatinib -0.02 | sotrastaurin -0.042

FUBP3 (UniProt Q96I24)
inactive: vemurafenib -0.007 | [1] 0.019 | barasertib 0.048 | [2] 0.046 | volasertib -0.032 | [3] 0.042 | [4] 0.028 | [5] -0.012 | saracatinib 0.03 | sotrastaurin -0.077

ENY2 (UniProt Q9NPA8)
Chain of UniProt Q9NPA8 (Q9NPA8 whole entry, looked up): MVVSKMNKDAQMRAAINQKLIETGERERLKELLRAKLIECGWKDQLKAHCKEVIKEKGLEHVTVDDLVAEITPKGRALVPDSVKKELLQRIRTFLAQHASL
inactive: vemurafenib -0.057 | [1] 0.016 | barasertib 0.072 | [2] -0.036 | volasertib 0.033 | [3] 0.048 | saracatinib -0.003 | sotrastaurin -0.003
active: [4] 0.886 | [5] -0.406

FBXO22 (UniProt Q8NEZ5)
inactive: vemurafenib 0.017 | [1] 0.001 | barasertib 0.025 | [2] 0.011 | volasertib -0.027 | [3] 0.012 | [4] -0.002 | [5] -0.008 | saracatinib -0.015 | sotrastaurin 0.01

GFPT1 (UniProt Q06210)
inactive: vemurafenib 0.014 | [1] 0.02 | barasertib 0.009 | [2] -0.026 | volasertib -0.036 | [3] 0.007 | [4] 0.009 | [5] -0.042 | saracatinib 0.009 | sotrastaurin -0.014

GABPB1 isoform 3 (UniProt Q06547)
inactive: vemurafenib 0.057 | [1] 0.074 | barasertib 0.141 | [2] -0.048 | volasertib -0.11 | [3] -0.016 | [4] -0.042 | [5] -0.028 | saracatinib -0.006 | sotrastaurin -0.022

EXOC2 (UniProt Q96KP1)
inactive: vemurafenib 0.018 | [1] 0.109 | barasertib 0.041 | [2] -0.028 | volasertib -0.043 | [3] 0.031 | [4] 0.017 | [5] -0.094 | saracatinib 0.034 | sotrastaurin 0.049

FANCD2 isoform 1 (UniProt Q9BXW9)
inactive: vemurafenib 0.067 | [1] 0.053 | barasertib 0.04 | [2] 0.14 | volasertib -0.045 | [3] 0.017 | [4] -0.135 | [5] 0.02 | saracatinib 0.016 | sotrastaurin -0.029

FBLL1 (UniProt A6NHQ2)
active: [4] -0.307
inactive: vemurafenib 0.081 | [1] 0.019 | barasertib 0.107 | [2] 0.003 | volasertib -0.041 | [3] -0.014 | [5] 0.046 | saracatinib -0.075 | sotrastaurin 0.056
